From the supplement of paper PMC6555819

tested on: VDR:RXRa (NR concentration 270 nM, RXRa partner concentration 90 nM); assay: PBM binding z-score (relative to random genomic background probes); higher = stronger binding; sequences stand for … in GC…GCGATTGACAGCGTAGAATGAAGG
Method: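 Protein-binding microarray (Agilent 4x180K custom design, double-stranded 60-nt probes: 5' GC cap, 34-nt variable region, 24-nt constant primer region; full probe sequence given). Purified or IVT nuclear receptor:RXRα heterodimers (3:1 NR:RXRα, mostly 270:90 nM) or homodimers were incubated for 1 h in PBS with 2% milk and no ligand, then detected with Alexa488 antibodies. Fluorescence from o1-orientation probes (~5 replicates averaged) was converted to z-scores against 500 random hg19 background probes. Variable regions are seed direct-repeat (DR0–DR5) sites, all their single-nucleotide variants and half-site ablations.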

Row | Sequence | PBM binding z-score
1 | CAAACTAGGTCAAGAGGTCAAAGTGCGCTTCCCG | 6.26
2 | TGTCAAAGTTCAAAGGTAATGTAAGTATCCACAC | 4.69
3 | CCTATTAGTTGACCATATGGGCAACCGAAGCTCG | 0.234
4 | TCGAGTAGCTTAGGGGCATTCAGAATGGCGTCGA | -0.202
5 | GGAACGAGTGCAAAGTTGATAGCATCTGTCGACG | 1.49
6 | GGAACGAGGGCATTCGAGTTGATATCATGGCGAT | 3.92
7 | TCTCGAAGGACACGAAGGTCAGAGCTTTCCAGAG | 1.86
8 | GCTAGCAGGCCATTTGCGTCACTCAATGACGGGC | -0.801
9 | AGAATGAGGTTAAGGTCAGGGAAACAGAATACAT | 3.82
10 | TTACCAAGGTGAGCTGAGGTCGTTGAGCCAACTC | 4.29
11 | CGACCAAGGTCAATGCTAGGTCAGTGAAAGCATT | 4.69
12 | AGAATGAGGTTAAGATCTGGGAAACAGAATACAT | 1.13
13 | TCTCGCAGGACACGAAAGGTCAGAGCTCGACATC | 2.89
14 | CGTCCAAGTTCAACTAAGGTAACGTAAAGCACGC | 4.16
15 | TAGACAGGGTCAAAGGCCAGAGTACGAATGTCGA | 4.73
16 | TCTTGTAGATCAGCTGGTTAAGAAAGCTGGCCAA | -0.152
17 | CAAACTAGGTCAAAGGTCACAGTCGAGCCAACCA | 6.63
18 | TGAATTAGGTTAAAGATCAGGGAACGTGGCGTCG | 0.374
19 | ATAAGTAGGTTAGCTGGGGTCATTCAGACTAGGC | 5.98
20 | GGAACGAGGGCATTCGAGTTGATTGCATGGCGAT | 3.81

Row | Sequence | PBM binding z-score
21 | TCTCGGAGGACACGAAAGGTCAAAGCTCGACATC | 4.67
22 | CCTGCTAGGTCAATGCTCAGCTAAAGCAGCTCGC | 0.598
23 | ATAACAAGGTGATCGTGAGGTCGTTGATACTAAC | 2.97
24 | GCTGCTAGATCAACTGATGGTCAGCTAAAGCTCG | -0.766
25 | AATACAGGGGCACTAGGCCAGAGTAGGTACGAAT | 0.171
26 | ACTATTAGTTGACTTAGGGGAACCGATACGACGC | 0.378
27 | CAAACTAGGTCACCGGAAGGTTAAAGTCCGCATG | 4.29
28 | ACTAGTTGGTCAGCAGAGGTCACACACAATTCGG | 4.87
29 | CGTCCAAGGTCAAAGGTCCGTGAAGAGATGACGG | 4.62
30 | AGTCAAAGTTTACTAGGTAACGTAAGATTCAGCT | 0.363
31 | ACTCGGCGGACAAAGGTCAGAGCTACGCCAGTGA | 2.44
32 | TCTATTAGTTGATTAGGGCAATCGAAACAGCGGA | 0.607
33 | CTTGAAAGGTCGGTTGAGGTGAGTATACGGATAA | 2.66
34 | ATCTCTAGGTAAAGATAGGTCAGTGAATGCAAAT | 1.13
35 | GCAGACAGGTGAAACGCAGGTAACTCCGGGTGGC | -0.595
36 | CCTTACGGGTCACTCCAGGTTAAAGCATCGGAGT | 4.34
37 | CCTACTGGGCCATCCGGTCATTGATATCAACGTT | 0.0642
38 | CCAGACATGTGAGAAGGTAACTCAGCCTCGATTA | -0.439
39 | TCATATAGGTAATACAGGTGAATGTCGGCATCTA | 1.3
40 | AGTCAAAGTTCAGGATGAGGTAACGTAAAGCACG | 2.88
